This note sets out measurements from PubChem BioAssay (NCI).

Compounds without any hit were thinned out: in the full panel of roughly 83,000, 20% have a hit.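 Interpretation: 100, growth as untreated; towards 0, rising growth inhibition; 0, no net growth; 0 to -100, cell death. Compounds scoring below 10 were considered active.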 A number with no mark means an inactive call. Active and inactive are the calls of the source.

Some test systems named below: SR leukemia; RPMI-8226 leukemia; OVCAR-8 ovarian; OVCAR-5 ovarian; OVCAR-4 ovarian; IGROV1 ovarian; OVCAR-3 ovarian; HS 578T breast; NCI/ADR-RES ovarian; SK-OV-3 ovarian.
What all share (assay): NCI-60 one-dose screen, 48 h (100 = growth as untreated, 0 = no growth, -100 = all killed)
What all share (details): 10 µM

Consider `O=C(/C=C/Nc1ccccc1)c1ccc2c(c1)Nc1ccccc1S2`, for which the growth in the experiment on SR leukemia was 87.8%; with RPMI-8226 leukemia it was 90.9%; with OVCAR-8 ovarian it was 33.5%; in the experiment with OVCAR-5 ovarian it was 87.7%; in the experiment on OVCAR-4 ovarian it was 49.2%; with IGROV1 ovarian, 87.3%. Further, the growth with OVCAR-3 ovarian is 91.1%; with HS 578T breast it was 63%; in the experiment with NCI/ADR-RES ovarian it was 61.2%.
As for `Cc1ccc(C(=O)NNC(=O)CSc2nc3ccccc3c(=O)[nH]2)cc1`, the growth is 73% in the experiment on SR leukemia; 105% with RPMI-8226 leukemia; 97.8% in the experiment on OVCAR-8 ovarian; 104% in the experiment on OVCAR-5 ovarian; 104% in the experiment on OVCAR-4 ovarian; 116% with SK-OV-3 ovarian. Besides, the growth is 102% in the experiment with IGROV1 ovarian, 103% with OVCAR-3 ovarian, 97.5% in the experiment with HS 578T breast and 101% in the experiment with NCI/ADR-RES ovarian.
Regarding `Cc1ccc(C(=O)N/C(=C2/OCCN2C)[P+](c2ccccc2)(c2ccccc2)c2ccccc2)cc1`, the growth was 79.5% in the experiment on SR leukemia; 25.6% in the experiment on RPMI-8226 leukemia; 80.5% with OVCAR-8 ovarian; 96.3% in the experiment with OVCAR-5 ovarian; 69.8% with OVCAR-4 ovarian; 69.9% in the experiment with IGROV1 ovarian. The growth was 54.5% in the experiment on OVCAR-3 ovarian, 79.6% in the experiment with HS 578T breast and 101% in the experiment with NCI/ADR-RES ovarian.
In the case of `N#Cc1c(NC(=O)c2cccc(C(F)(F)F)c2)sc2c1CCC(O)=C2`, the growth in the experiment with SR leukemia is 14.6%; in the experiment with RPMI-8226 leukemia it was 25%; in the experiment with OVCAR-8 ovarian, 41.6%; in the experiment on OVCAR-5 ovarian, 119%; in the experiment on OVCAR-4 ovarian it was 29.5%; in the experiment with IGROV1 ovarian, 34.4%. The figures for the growth with OVCAR-3 ovarian, with HS 578T breast and in the experiment on NCI/ADR-RES ovarian were 36.8%, 44.1% and 18.6%, respectively.
Turning to `O/N=C(\CSc1nnc(-c2c[nH]c3ccccc23)n1-c1ccccc1)c1ccc(Cl)cc1`, the growth with SR leukemia was 12.8%; in the experiment on RPMI-8226 leukemia it was -13.4% (active); in the experiment with OVCAR-5 ovarian, -43.4% (active); with OVCAR-4 ovarian, -81.3% (active); in the experiment with SK-OV-3 ovarian it was -1.58% (active); with IGROV1 ovarian, -34.1% (active). Further, the growth in the experiment with OVCAR-3 ovarian was 34.2%; with HS 578T breast, -31.7% (active); with NCI/ADR-RES ovarian, -70.2% (active).
On to `Cc1ccc(C(=O)CSc2nnc(-c3c[nH]c4ccccc34)n2-c2ccccc2)cc1`, for which the growth in the experiment on SR leukemia was 53%; in the experiment on RPMI-8226 leukemia it was 58.9%; with OVCAR-8 ovarian, 11.3%; with OVCAR-5 ovarian, 13%; in the experiment on OVCAR-4 ovarian, -15.6% (active); with SK-OV-3 ovarian, 24%. The growth in the experiment with IGROV1 ovarian was 24.2%; with OVCAR-3 ovarian, 65.2%; in the experiment on HS 578T breast it was -0.727% (active); with NCI/ADR-RES ovarian, -27.7% (active).
As for `NS(=O)(=O)c1ccc(NC(=O)CSc2ccc(-c3ccc(Cl)cc3)nn2)c(Br)c1`, the growth was 66.4% in the experiment with SR leukemia; 72.5% with RPMI-8226 leukemia; 3.04% (active) in the experiment on OVCAR-8 ovarian; 73.3% in the experiment with OVCAR-5 ovarian; 29.8% in the experiment with OVCAR-4 ovarian; 60.2% with SK-OV-3 ovarian. Also, the growth with IGROV1 ovarian is 63.4%; in the experiment on OVCAR-3 ovarian, 7.69% (active); in the experiment with HS 578T breast, 4.72% (active); in the experiment with NCI/ADR-RES ovarian it was 70%.
As for `O=C(Nc1nc2ccccc2s1)c1ccc(Br)cc1`, the growth is 80.1% in the experiment with SR leukemia; 64.2% in the experiment with RPMI-8226 leukemia; 92.9% in the experiment on OVCAR-5 ovarian; 80.6% with OVCAR-4 ovarian; 104% with SK-OV-3 ovarian; 75.1% with IGROV1 ovarian. For the same molecule, the growth with OVCAR-3 ovarian was 111%; with HS 578T breast, 95.5%; in the experiment on NCI/ADR-RES ovarian it was 76.7%.
With `O=C(NCCCCCCCCCC[P+](c1ccccc1)(c1ccccc1)c1ccccc1)c1ccc(-n2nc(-c3ccccc3O)nc2-c2ccccc2O)cc1`, the growth is 1.87% (active) with SR leukemia; 1.07% (active) in the experiment with RPMI-8226 leukemia; -22.2% (active) with OVCAR-8 ovarian; -94% (active) in the experiment on OVCAR-5 ovarian; -51.8% (active) in the experiment with OVCAR-4 ovarian; -71.5% (active) in the experiment with SK-OV-3 ovarian. Also, the growth in the experiment with IGROV1 ovarian was -75.7% (active); with OVCAR-3 ovarian it was -14.1% (active); with HS 578T breast, -22.1% (active); with NCI/ADR-RES ovarian, 37.4%.
As to `CCCCSc1nc(Nc2ccc(/C(C)=N/NC(N)=S)cc2)c(C#N)c(-c2ccccc2)n1`, the growth is 61.6% with SR leukemia; 47.3% in the experiment with RPMI-8226 leukemia; 60.4% with OVCAR-5 ovarian; 5.32% (active) with OVCAR-4 ovarian; 108% with SK-OV-3 ovarian; 57.6% with IGROV1 ovarian. Moreover, the growth in the experiment with OVCAR-3 ovarian is 13.4%; with HS 578T breast, 43.6%; in the experiment with NCI/ADR-RES ovarian, 25.3%.
In the case of `Nc1nc(-c2ccccc2)cs1`, the growth with SR leukemia was 30%; with RPMI-8226 leukemia, 34.6%; in the experiment with OVCAR-5 ovarian, 83.5%; in the experiment on OVCAR-4 ovarian it was 59.4%; in the experiment on SK-OV-3 ovarian it was 82.5%; in the experiment with IGROV1 ovarian, 63.7%. Besides, the growth in the experiment on OVCAR-3 ovarian was 44.6%; in the experiment with HS 578T breast, 55.8%; in the experiment on NCI/ADR-RES ovarian, 28.5%.
As for `CC(=O)c1ccc(Nc2nc(SC(C)C)nc(-c3ccccc3)c2C#N)cc1`, the growth in the experiment with SR leukemia is 70%; in the experiment on RPMI-8226 leukemia, 90.3%; in the experiment on OVCAR-8 ovarian, 5.17% (active); in the experiment with OVCAR-5 ovarian, 55.8%; with OVCAR-4 ovarian, -19.1% (active); with IGROV1 ovarian, 8.92% (active). Moreover, the growth is 25.3% in the experiment with OVCAR-3 ovarian, 28.2% in the experiment with HS 578T breast and 1.21% (active) in the experiment with NCI/ADR-RES ovarian.
As to `COc1cc(/C=N/NC(=O)c2ccc3nc(-c4ccc(Cl)cc4)[nH]c3c2)cc(OC)c1OC`, the growth is -6.5% (active) with SR leukemia; -23.9% (active) with RPMI-8226 leukemia; -62.7% (active) in the experiment on OVCAR-8 ovarian; 62.6% in the experiment on OVCAR-5 ovarian; -51.6% (active) in the experiment with OVCAR-4 ovarian; -25% (active) with SK-OV-3 ovarian. Besides, the growth in the experiment on IGROV1 ovarian is 7.62% (active); in the experiment on OVCAR-3 ovarian, -90% (active); in the experiment on HS 578T breast, -52.1% (active); with NCI/ADR-RES ovarian, 75.7%.
`Cc1ccc(-c2nc(Nc3ccccc3C(=O)O)c3ccccc3n2)cc1`: the growth with SR leukemia is 18.6%; in the experiment on RPMI-8226 leukemia, 17.1%; in the experiment with OVCAR-8 ovarian it was 30.5%; in the experiment on OVCAR-5 ovarian, 65.9%; in the experiment on OVCAR-4 ovarian, 21.8%; in the experiment with IGROV1 ovarian it was 31.1%. Further, the growth was 6.01% (active) in the experiment with OVCAR-3 ovarian, -9.53% (active) in the experiment on HS 578T breast and 5.16% (active) in the experiment on NCI/ADR-RES ovarian.
